Source: ChEMBL document CHEMBL3988442, “University of Dundee, Small-Polar-MMV Screening Library” (2021)
About 13,000 (27%) of roughly 48,000 compounds showed an effect of 50% or more. The list shows a part of the results.

test system: Wolbachia pipientis; assay: Anti-Wolbachia Cell-Based Screen; format: functional; design: scale not given: in the data most compounds retested in dose-response had high values; conditions: 5 µM

Structure (SMILES) | Percent Effect
CC(C)OCc1ccc(CNc2cncc(-n3cccn3)n2)cc1 | 123.9%
O=C(NCc1cc[nH]n1)N1CCN(c2ncccn2)CC1 | 105.7%
CSc1nccc(NCc2cc3n(n2)CCCN(C(=O)C2CCC2)C3)n1 | 104.3%
COCCN(C(=O)c1c[nH]c2ncccc12)C1CCCC1 | 6.84%
Cn1c2ccccc2c2ncn(CCN3CCOCC3)c(=O)c21 | 100.8%
Cc1cccc(CN2CCc3onc(Cn4cccc4)c3C2)n1.O=C(O)C(F)(F)F | 93.67%
Cc1cc(CNc2cc(Cl)ccc2OCCS(C)(=O)=O)no1 | 12.16%
O=C(c1ccncc1F)N1CCc2ncnc(N3CCOCC3)c2CC1 | 22.92%
CC(C)N(C)CC(=O)N1CCCC(n2ccnc2)C1 (centres undefined) | -10.62%
O=C(NCC1(CO)CC1)c1ccccc1C(F)(F)F | 10.7%
OCCn1cc(CN2CCN(CCOc3ccccc3)CC2)cn1 | -4.681%
COCCNC(=O)Nc1ccc(CN2CCOC2=O)cc1 | -11.28%
O=C(CCc1cccc(F)c1F)N1CCN(Cc2ccco2)CC1 | 9.986%
O=C(NCc1csc(Br)c1)c1ccncc1 | 3.838%
Cc1cc(C)n(-c2cncc(N3CCN(C(=O)CN(C)C)CC3)n2)n1 | -21.39%
CS(=O)(=O)NC1CCCN(C(=O)NCc2ccoc2)C1 (centres undefined) | 92.13%
c1cnn(CCNCc2nnc(C3CC3)o2)c1 | -6.862%

Structure (SMILES) | Percent Effect
COc1ccccc1C(=O)Nc1c(F)c(C(=O)NC2CCCC2)nn1C | 102.6%
Cc1cc(-c2ccc(=O)n(C3CCN(C(=O)C4CCC4)CC3)n2)c(C)o1 | 91.93%
COc1ccccc1OCc1cc(C(=O)N2CC(O)C2)n[nH]1 | -12.52%
Cc1cc(NC(=O)Nc2ccc3c(ccn3CCN(C)C)c2)n(C)n1 | 0.0592%
Cc1cc(C)n(C2CCCN(C(=O)c3c[nH]c(=O)c(Cl)c3)C2)n1 (centres undefined) | -7.23%
COc1cccc(/C=C/CCN2CCCN(C(C)=O)CC2)c1 | 3.012%
COc1ccc(OCc2nc(C(=O)N3CCCNC(=O)C3)co2)cc1 | -7.469%
NC(=O)CC1CCCN(c2cncc(OCc3ccccc3)n2)C1 (centres undefined) | 95.75%
CS(=O)(=O)NC[C@@H]1OC[C@H]2CN(C(=O)c3ccc[nH]3)CC[C@H]21 | -14.53%
COC(=O)[C@@H]1CN(C(=O)NC(C)C)CCN1S(=O)(=O)c1ccccc1 | -0.3484%
O=S(=O)(NCCc1c[nH]c2ccc(F)cc12)C1CCOCC1 | -14.21%
Fc1ccc(CN2CCCC2Cn2cncn2)c2ncccc12 (centres undefined) | 11.89%
COc1c(CNC(c2ccc(F)cc2)c2nccn2C)c(C)nn1C (centres undefined) | -17.53%
CCCc1nc(CN(CC)C(=O)c2ccc3c(c2)nnn3C)no1 | 9.755%
Cc1cnc(N2CCC3(CC2)C(c2ccccc2)CC(=O)N3C)nc1 (centres undefined) | 8.622%
NC(=O)C1CCCN1Cc1ccccc1NC(=O)Cc1cccc(F)c1 (centres undefined) | -5.666%
CCCN1C[C@H]2CC[C@@H]1CN(Cc1ccc(-n3cccn3)cc1)C2 | 12.23%
